Data on 24 compounds can be found in PubChem BioAssay (Tox21).

A short description of test [1]: qHTS assay to identify small molecule agonists of H2AX - cell viability counter screen (AID 1224847; calls by dose curve; note: nearly all actives have a fitted effect of over 30% in size; note: potency is the fitted concentration of half-maximal effect;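 for activity change, negative = cytotoxicity: wild-type CHO-K1 cells; top concentration of the series differs between compounds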). The procedure, abridged: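 Cells plated first: CHO-K1, 1000 per well in 10% FBS medium, incubated overnight at 37C. Then 15-point compound titration added (final DMSO 0.76%) for 3 hr. Finally CellTiter-Glo added and luminescence read.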
A general note: qHTS replaces the single test concentration by a dilution series.

Test [2] is described as follows: qHTS assay to identify small molecule antagonists of the estrogen related receptor (ERR) signaling pathway from Tox21 library (AID 1224848). Note: nearly all actives have a fitted effect of over 50% in size. Note: potency is the fitted concentration of half-maximal effect. The gist of the method: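 ERR reporter cell line (from NTP) seeded 2,000 cells/well, rested 6 h at 37 C/5% CO2, then pin-dosed with compounds in DMSO. After 18 h at 37 C, ONE-Glo added; luminescence read after 30 min at room temperature.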

Test [3] is described as follows: qHTS assay to identify small molecule agonists of the estrogen related receptor (ERR) signaling pathway from Tox21 library (AID 1224849; calls by dose curve; note: nearly all actives have a fitted effect of over 15% in size). As to conditions: ERR reporter cell line, ONE-Glo luciferase, 18 h; at 92.4 µM (top of the series) unless noted. The gist of the method: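 Screening used an NTP-provided ERR luciferase cell line. Compounds in DMSO were added 6 h after seeding and left 18 h at 37 C before a 30 min ONE-Glo step and luminescence reading.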

Test [4] can be described thus: qHTS RealTime-Glo MT Cell Viability Assay in HepG2 cells - 24 hour (AID 1224867). Note: nearly all actives have a fitted effect of over 50% in size. Note: potency is the fitted concentration of half-maximal effect. The gist of the method:
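HepG2 cells were seeded at 600 cells/well together with NanoLuc luciferase and a cell-permeant prosubstrate, preincubated 5 h at 37 C/5% CO2, then pin-dosed with compounds in DMSO. Nonlytic luminescence from viable cells was read at each time point.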

The nature of test [5]: qHTS RealTime-Glo MT Cell Viability Assay in HEK293 cells - 32 hour (AID 1224868). For activity change, negative = cytotoxic: top concentration of the series differs between compounds. Note: nearly all actives have a fitted effect of over 50% in size. Note: potency is the fitted concentration of half-maximal effect. The gist of the method:
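HEK293 cells were seeded at 600 cells/well together with NanoLuc luciferase and cell-permeant prosubstrate, preincubated 5 h at 37 C/5% CO2, then given compound in DMSO by pintool. Luminescence from viable-cell prosubstrate reduction was read repeatedly over 40 h.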

Test [6] can be described thus: A CellTox Green Cytotoxicity Assay to monitor cytotoxicity in HEK293 cells - 0 hour (AID 1224869). Note: nearly all actives have a fitted effect of over 50% in size. Note: potency is the fitted concentration of half-maximal effect. The procedure, abridged:
(§1)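 Fluorescence intensity, read at 0, 8, 16, 24, 32 and 40 h of compound treatment, reflected dye binding to DNA of dead HEK293 cells; compounds (23 nL, DMSO) were added 5 h after plating cells with reagent.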

Test [7] in a line: A CellTox Green Cytotoxicity Assay to monitor cytotoxicity in HEK293 cells - 40 hour (AID 1224871). Note: nearly all actives have a fitted effect of over 45% in size. Note: potency is the fitted concentration of half-maximal effect. The gist of the method:
as §1

A short description of test [8]: qHTS RealTime-Glo MT Cell Viability Assay in HepG2 cells - 40 hour (AID 1224870). Note: nearly all actives have a fitted effect of over 50% in size. Note: potency is the fitted concentration of half-maximal effect. The procedure, abridged:
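HepG2 cells (600/well) mixed with RealTime-Glo MT reagent, settled 5 h at 37 C/5% CO2 before compound addition. Nonlytic NanoLuc luminescence from viable-cell prosubstrate reduction read repeatedly during 40 h treatment at 37 C.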

The structures appear in SMILES notation. Where “and” joins values, the source holds several entries; their conditions need not be identical. Equal entries are not always repeated. Values without a mark were called inactive. Inconclusive results are not listed. Calls of active or inactive are those of the source. Unless noted, calls come from the whole dose curve; as a rule, active = well fitted curve in the direction sought with a large enough effect in the repeat runs; inconclusive = weak or mixed curves; inactive = no such curve, though single readings can be large; an effect the other way counts as inactive or inconclusive.
% is set by controls: 0 for no effect and ±100 for the full control effect.

Regarding `Cc1cc(Nc2ccc(O)cc2)ccc1N`, the Potency in test [1] was 89.4 µM (active); in test [2], 19.2 µM (active); in test [4], 48.8 µM (active); in test [5], 19.4 µM (active); in test [7] it was 24.4 µM (active). The activity change, positive = activation in test [3] is -47.7%. In addition, in test [6], the Potency entry is “inactive”.

For the compound `CCN=C1C=CC(=C(c2ccc(N(CC)CC)cc2)c2ccc(N(CC)CC)cc2)c2ccccc21`, the Potency is 35.5 µM (active) in test [1], 17.3 µM (active) in test [4], 19.4 µM (active) in test [8] and 12.2 µM (active) in test [7]. Besides, the Potency entry in test [6] is “inactive”.

In the case of `O=C1OC(OC(=O)c2cccnc2Nc2cccc(C(F)(F)F)c2)c2ccccc21` (stereo not drawn), the Potency entry in test [1], in test [2], in test [4], in test [5], in test [6] and in test [8] was “inactive” throughout. Besides, the Potency entry in test [7] is “inactive”. Also, in test [3], the activity change, positive = activation is -0.557% [at 42.5 µM].

As for `Cc1oc(-c2ccccc2)nc1CCOc1ccc(C[C@H](Nc2ccccc2C(=O)c2ccccc2)C(=O)O)cc1`, the Potency in test [1] is 80 µM (active). Further, the Potency result in test [2], in test [4], in test [5], in test [6], in test [8] and in test [7] was “inactive” throughout. The activity change, positive = activation in test [3] was -13.2%.

Consider `N[C@@H](CSSC[C@H](N)C(=O)O)C(=O)O`, for which the values for the activity change, negative = cytotoxicity in test [1] and in test [4] were -5.28% [at 0.582 µM] and -0.491% [at 0.29 µM], respectively. In addition, the activity, negative = inhibition in test [2] is -3.98% [at 0.349 µM]. Also, the activity change, positive = activation in test [3] was -3.33% [at 0.349 µM]. In addition, the activity change, negative = cytotoxic was 5.6% [at 0.29 µM] in test [5] and -2.12% [at 0.29 µM] in test [8]. The cytotoxicity in test [6] was -2.52% [at 0.29 µM]. Also, the cytotoxicity increase in test [7] was 3.14% [at 0.29 µM].

Take `O=Nc1ccc(NO)cc1`: the Potency result in test [1], in test [2], in test [4], in test [6], in test [8] and in test [7] was “inactive” in each case.

As to `S=P(N1CC1)(N1CC1)N1CC1`, the Potency result in test [1], in test [4], in test [6], in test [8] and in test [7] was “inactive” throughout. Also, the activity change, positive = activation in test [3] was -21.7%.

Consider `CN1[C@@H]2CC[C@@H]1CC(OC(=O)C(CO)c1ccccc1)C2` (stereo partly drawn), for which the Potency result in test [1], in test [4], in test [5], in test [6] and in test [8] was “inactive” each time.

`CC(=O)Nc1ccc(O)cc1`: the Potency entry in test [1], in test [4], in test [5], in test [6], in test [8] and in test [7] was “inactive” throughout.

Consider `CSc1c(Cl)c(Cl)c(Cl)c(Cl)c1Cl`, for which the Potency result in test [1], in test [4], in test [6] and in test [8] was “inactive” throughout. Besides, the Potency in test [7] was 48.7 µM (active).

For `CN(C)CCOC(c1ccccc1)c1ccccc1` (tested in a mixture with another compound), the Potency entry in test [1], in test [4], in test [6] and in test [8] was “inactive” each time.

For the compound `C=C1C(C)(C)[C@@]2(Cl)C(Cl)[C@]1(Cl)C(Cl)(Cl)C2(Cl)Cl` (stereo partly drawn), the results for the Potency in test [1] and in test [2] were 111 µM (active) and 60 µM (active), respectively. Further, the activity change, positive = activation in test [3] was -68%. The Potency entry in test [6] and in test [8] was “inactive” throughout.

In the case of `C/C=C/C=N/NC(=O)c1ccncc1`, the Potency entry in test [1], in test [4] and in test [8] was “inactive” throughout.

Take `CC(C)(C)CC(C)(C)c1ccccc1O`: the Potency in test [1] was 90.3 µM (active). In test [3], the activity change, positive = activation was 1.59%. Moreover, the Potency entry in test [4], in test [6] and in test [8] was “inactive” each time.

On to `O=C(O)CCn1c2c(c3ccccc31)C[C@H](NS(=O)(=O)c1ccc(F)cc1)CC2`, for which the Potency result in test [1], in test [4], in test [5], in test [6], in test [8] and in test [7] was “inactive” in each case.

As to `CCCOc1sc(C(=O)N2CCC(c3cc(CN)ccc3F)CC2)c(C)c1Br`, the Potency in test [1] is 46.3 µM (active); in test [2], 49.9 µM (active); in test [4] it was 22.5 µM (active); in test [5], 22.5 µM (active); in test [8] it was 28.3 µM (active); in test [7], 31.8 µM (active). Moreover, the activity change, positive = activation in test [3] was -71.6%. The Potency result in test [6] was “inactive”.

Turning to `C/C=C/C(=O)Oc1c(CCCCCC(C)C)cc([N+](=O)[O-])cc1[N+](=O)[O-]`, the Potency is 50.5 µM (active) in test [1]; 6.11 µM (active) in test [2]; 21.9 µM (active) in test [4]; 15.5 µM (active) in test [5]; 43.6 µM (active) in test [8]; 38.9 µM (active) in test [7]. Moreover, in test [3], the activity change, positive = activation is -62.8%. The Potency entry in test [6] was “inactive”.

Take `COc1ccc(-n2nc(CCC(=O)N(C)O)cc2-c2ccc(Cl)cc2)cc1`: the Potency result in test [1], in test [4], in test [6], in test [8] and in test [7] was “inactive” in each case.

For the compound `CCOC(=O)[C@@](C)(N)Cc1ccc(O)c(O)c1`, the Potency result in test [1], in test [2], in test [4], in test [5], in test [6] and in test [8] was “inactive” in each case. The Potency entry in test [7] is “inactive”. For the same compound, in test [3], the activity change, positive = activation is -0.831% [at 42.5 µM].

Take `S=C(SSSSSSC(=S)N1CCCCC1)N1CCCCC1`: in test [1], the activity change, negative = cytotoxicity is -11.5% [at 31.6 µM]. In test [6], the cytotoxicity is -0.227% [at 15.8 µM]. In test [8], the activity change, negative = cytotoxic is -10.6% [at 15.8 µM].

With `O=C1c2c(O)ccc([N+](=O)[O-])c2C(=O)c2c([N+](=O)[O-])ccc(O)c21`, the Potency in test [1] is 50 µM (active); in test [2], 15.2 µM (active); in test [4], 38.5 µM (active); in test [5], 24.3 µM (active). Also, the activity change, positive = activation in test [3] is -80%. Further, the Potency entry in test [6] and in test [7] was “inactive” throughout.

For the compound `O=C1C=CC(=O)N1c1ccccc1`, the Potency is 45 µM (active) in test [1]; 54.5 µM (active) in test [2]; 13.8 µM (active) in test [4]; 11 µM (active) in test [5]; 11 µM (active) in test [8]; 11 µM (active) in test [7]. Also, the activity change, positive = activation in test [3] is -78.1%. The Potency entry in test [6] was “inactive”.

Take `CCN(CC)c1ccc(N)cc1`: the Potency in test [1] is 51.9 µM (active); in test [2], 2.5 µM (active); in test [5], 22.5 µM (active); in test [7] it was 44.8 µM (active). For the same compound, the activity change, positive = activation in test [3] is -77.3%. Moreover, the Potency result in test [6] is “inactive”.

As to `CCN=c1cc2oc3cc(NCC)c(C)cc3c(-c3ccccc3C(=O)OCC)c-2cc1C`, the Potency in test [1] is 7.1 µM (active) and 31.8 µM (active); in test [2], 108 nM (active) and 122 nM (active); in test [4], 43.5 µM (active) and 24.5 µM (active); in test [5], 1.09 µM (active) and 1.38 µM (active); in test [6], 6.89 µM (active) and 6.92 µM (active); in test [8], 43.5 µM (active) and 21.9 µM (active). Moreover, the Potency in test [7] is 7.73 µM (active) and 12.3 µM (active). For the same compound, the activity change, positive = activation in test [3] was -79.8% and -73.2%.
